This passage reports composite z-score and z-score results from PubChem BioAssay.

The structures appear in SMILES notation. The source made the active and inactive calls.

Assay [1] has as its system PRMT1 (protein arginine N-methyltransferase 1). The assay is described as follows: PRMT1 binders on small-molecule microarrays, primary screen, biochemical, small-molecule microarray, 635 nm fluorescence (AID 1088).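 Further: binding of Prmt1 protein to compounds spotted on small-molecule microarray slides.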 Particulars: small-molecule microarray binding, higher = more signal.
Assay [2] can be described thus: yeast growth modulation, basal conditions, primary screen, YJM789 clinical isolate, OD600, 24 h (AID 1089).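 Further: growth of clinical yeast isolate S. cerevisiae YJM 789 seeded 1000 cells per well; test concentration not given here.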 The settings on record: S. cerevisiae YJM789 growth, higher = more signal, called active from +8 up or from −8 down.
The nature of assay [3]: fission yeast growth modulation, primary screen, strain 972, OD600, 24 h, no modulator (AID 1090).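 Further: basal condition with compound alone and no growth modifier present; test concentration not given here.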 The settings on record: S. pombe 972 growth, higher = more signal, called active from +8 up or from −8 down.
Assay [4] is described as follows: S. cerevisiae growth modulation with rapamycin, primary screen, strain BY4716, OD600, 96 h (AID 1091). Further: test concentration not given here. The settings on record: higher = more signal, called active from +8 up or from −8 down.
Assay [5] deals with Torsin-1A-interacting protein 2 (Homo sapiens) (UniProt Q8NFQ8). The assay is described as follows: LULL1 binders on small-molecule microarray, primary screen, cell lysate, human LULL1 lysate, 635/667 nm fluorescence (AID 1092).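 Further: probe is lysate of COS7 cells overexpressing human LULL1; score merges per-feature 667 nm fluorescence with signal-to-noise.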 The settings on record: hLULL1 lysate binding, 635 nm fluorescence, higher = more signal.
The nature of assay [6]: E. coli growth modulation, two-sided OD650, primary screen, E. coli filamentation project, strain DRC41, 24 h (AID 1093).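 Further: MC1000 strain lacking acrAB efflux and sulA so SOS filamentation is blocked; test concentration not given here.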 Particulars: OD650, 24 h, higher = more signal, called active from +8 up or from −8 down.
Assay [7] can be described thus: small-molecule microarray binders of probe aLefty2, primary screen, biochemical, biotinylated probe, 635/667 nm fluorescence (AID 1094).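 Further: score merges spot fluorescence near 667 nm with spot signal-to-noise ratio.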 Particulars: higher = more signal.
The test system of assay [8] is Noggin (protein binding on small-molecule microarray). The assay is described as follows: Noggin binders on small-molecule microarray, primary screen, biochemical, 635/667 nm fluorescence (AID 1095).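 Further: score merges 667 nm feature fluorescence with signal to noise over triplicate slides.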 Particulars: 635 nm fluorescence, higher = more signal.
In assay [9] the target is Neurogenic locus notch homolog protein 3 (Homo sapiens) (UniProt Q9UM47). Kind of assay: NOTCH3 binders on small-molecule microarray, primary screen, biochemical, 635/667 nm fluorescence (AID 1096). The settings on record: NOTCH3 binding, 635 nm fluorescence, higher = more signal.
Assay [10] can be described thus: small-molecule microarray binders of probe aEGFR, primary screen, biochemical, biotinylated probe, 635/667 nm fluorescence (AID 1097).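 Further: probe is a biotinylated anti-EGFR antibody binding compounds printed on slides; score combines fluorescence near 667 nm and signal to noise of each spot.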 Particulars: higher = more signal.

Sequence of Torsin-1A-interacting protein 2 (Homo sapiens) (Q8NFQ8 whole entry, looked up): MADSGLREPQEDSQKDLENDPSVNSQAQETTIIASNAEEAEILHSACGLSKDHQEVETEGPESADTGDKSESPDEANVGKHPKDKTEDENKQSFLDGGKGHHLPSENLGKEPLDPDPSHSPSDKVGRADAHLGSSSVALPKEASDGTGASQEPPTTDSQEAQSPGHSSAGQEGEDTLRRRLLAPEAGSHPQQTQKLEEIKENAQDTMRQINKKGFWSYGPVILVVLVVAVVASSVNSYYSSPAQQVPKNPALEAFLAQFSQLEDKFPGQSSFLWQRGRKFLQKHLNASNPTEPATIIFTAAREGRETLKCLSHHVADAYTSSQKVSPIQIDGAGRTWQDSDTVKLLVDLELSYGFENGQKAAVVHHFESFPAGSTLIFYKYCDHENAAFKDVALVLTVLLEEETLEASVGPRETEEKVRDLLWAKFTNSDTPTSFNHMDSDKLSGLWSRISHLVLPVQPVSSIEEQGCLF
Sequence of Neurogenic locus notch homolog protein 3 (Homo sapiens) (Q9UM47 whole entry, looked up): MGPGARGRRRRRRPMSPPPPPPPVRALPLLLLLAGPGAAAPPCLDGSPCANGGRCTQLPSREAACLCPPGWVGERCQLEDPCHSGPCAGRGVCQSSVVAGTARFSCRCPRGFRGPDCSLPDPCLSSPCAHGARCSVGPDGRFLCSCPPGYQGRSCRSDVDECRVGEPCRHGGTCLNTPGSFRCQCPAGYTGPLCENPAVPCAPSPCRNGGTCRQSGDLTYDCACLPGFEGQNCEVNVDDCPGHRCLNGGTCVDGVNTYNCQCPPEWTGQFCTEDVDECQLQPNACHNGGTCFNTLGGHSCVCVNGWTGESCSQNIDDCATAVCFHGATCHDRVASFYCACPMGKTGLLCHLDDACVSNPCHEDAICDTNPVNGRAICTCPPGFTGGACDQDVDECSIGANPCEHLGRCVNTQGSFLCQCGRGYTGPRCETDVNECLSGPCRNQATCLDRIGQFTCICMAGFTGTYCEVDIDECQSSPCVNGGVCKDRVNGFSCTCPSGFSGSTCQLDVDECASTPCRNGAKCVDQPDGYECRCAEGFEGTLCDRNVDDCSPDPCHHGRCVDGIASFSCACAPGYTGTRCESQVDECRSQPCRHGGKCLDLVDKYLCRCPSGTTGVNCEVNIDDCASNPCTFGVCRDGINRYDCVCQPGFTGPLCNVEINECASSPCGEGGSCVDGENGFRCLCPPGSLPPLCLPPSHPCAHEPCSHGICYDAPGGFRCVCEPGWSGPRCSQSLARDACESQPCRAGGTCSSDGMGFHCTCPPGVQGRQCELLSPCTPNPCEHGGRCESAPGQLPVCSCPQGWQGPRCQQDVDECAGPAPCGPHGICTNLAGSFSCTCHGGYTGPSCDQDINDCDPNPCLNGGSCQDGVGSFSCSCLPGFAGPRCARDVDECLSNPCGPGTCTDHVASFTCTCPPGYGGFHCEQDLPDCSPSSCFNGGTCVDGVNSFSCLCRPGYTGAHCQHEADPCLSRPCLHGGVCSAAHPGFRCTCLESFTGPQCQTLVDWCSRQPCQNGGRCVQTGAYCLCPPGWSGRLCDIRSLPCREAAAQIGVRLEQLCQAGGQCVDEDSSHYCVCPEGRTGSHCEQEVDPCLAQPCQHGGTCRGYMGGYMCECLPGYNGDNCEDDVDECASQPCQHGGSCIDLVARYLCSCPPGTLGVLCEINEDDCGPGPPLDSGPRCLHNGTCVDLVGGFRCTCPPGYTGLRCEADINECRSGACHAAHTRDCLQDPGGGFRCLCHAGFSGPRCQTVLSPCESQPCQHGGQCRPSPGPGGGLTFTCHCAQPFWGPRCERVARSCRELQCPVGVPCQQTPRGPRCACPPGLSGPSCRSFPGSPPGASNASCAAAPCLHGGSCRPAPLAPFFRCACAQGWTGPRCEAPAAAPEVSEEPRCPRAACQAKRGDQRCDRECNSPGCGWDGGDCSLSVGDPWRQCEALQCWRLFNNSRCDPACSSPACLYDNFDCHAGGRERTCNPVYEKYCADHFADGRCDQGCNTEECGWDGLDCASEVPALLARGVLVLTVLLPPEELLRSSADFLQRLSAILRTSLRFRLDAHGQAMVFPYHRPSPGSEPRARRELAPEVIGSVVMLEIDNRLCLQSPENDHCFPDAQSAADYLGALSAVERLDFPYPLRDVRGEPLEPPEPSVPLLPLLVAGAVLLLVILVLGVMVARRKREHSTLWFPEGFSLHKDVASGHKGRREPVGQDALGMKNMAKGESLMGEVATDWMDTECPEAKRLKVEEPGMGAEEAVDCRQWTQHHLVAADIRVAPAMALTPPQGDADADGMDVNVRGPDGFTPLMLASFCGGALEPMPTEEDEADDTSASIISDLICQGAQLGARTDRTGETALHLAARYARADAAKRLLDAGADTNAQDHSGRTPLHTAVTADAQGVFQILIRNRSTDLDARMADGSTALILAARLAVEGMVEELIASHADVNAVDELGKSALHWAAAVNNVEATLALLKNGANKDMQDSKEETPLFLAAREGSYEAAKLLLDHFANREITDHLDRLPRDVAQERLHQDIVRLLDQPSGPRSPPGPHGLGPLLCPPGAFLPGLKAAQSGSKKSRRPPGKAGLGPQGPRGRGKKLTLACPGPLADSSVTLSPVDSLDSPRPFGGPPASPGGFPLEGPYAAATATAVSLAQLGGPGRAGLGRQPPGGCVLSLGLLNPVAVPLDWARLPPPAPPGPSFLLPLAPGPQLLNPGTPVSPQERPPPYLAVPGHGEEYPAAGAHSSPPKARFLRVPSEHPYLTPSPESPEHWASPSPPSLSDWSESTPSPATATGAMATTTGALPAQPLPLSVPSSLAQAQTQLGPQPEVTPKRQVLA

Regarding `CN(C)c1ccc(C(O)C2C=CC3C(=O)NC(=O)C3N2Nc2ccccn2)cc1` (stereo not given), the composite z-score is 0.757 in [1]; 1.31 in assay [5]; -0.118 in assay [7]; 0.438 in [8]; 1 in assay [9]; 0.107 in [10]. The z-score is -0.0671 (inactive) in assay [2], 0.716 (inactive) in assay [3], 0.504 (inactive) in [4] and -1.26 (inactive) in assay [6].
For the compound `C[C@@H]1NC(=O)[C@@H](Cc2ccccc2)NC(=O)[C@@]23C(=O)N[C@@H](Cc4ccccc4)C2[C@H](C)[C@@]2(C)O[C@H]2C3/C=C/C/C=C\CNC1=O` (stereo not given in full), the composite z-score was -1.06 in [1]; 2.84 in assay [5]; -0.218 in assay [7]; 0.972 in assay [8]; 0.354 in [9]; -0.168 in [10]. Also, the z-score was 0.378 (inactive) in [2], 0.573 (inactive) in [3], 0.783 (inactive) in assay [4] and -1.02 (inactive) in assay [6].
With `CCCC[C@@H](O)C1=C(COC)C[C@H]2C(=O)N(C)C(=O)[C@H]2[C@H]1CO`, the composite z-score is 0.0449 in assay [1]; -0.419 in assay [5]; -0.353 in assay [7]; 0.578 in assay [8]; -0.277 in assay [9]; -0.156 in assay [10]. Also, the z-score is -2.33 (inactive) in [2], -1.77 (inactive) in [3], -1.21 (inactive) in assay [4] and 1.1 (inactive) in [6].
With `CCOC(=O)C1=CC[C@@H](c2ccccc2)N(S(=O)(=O)c2ccc(C)cc2)[C@H]1c1ccccc1`, the composite z-score in assay [1] came out at 0.0074; in assay [5] it was 1.74; in assay [7], 0.02; in assay [8], 0.156; in assay [9], 0.505; in assay [10], 0.0515. The z-score in assay [2] is 0.181 (inactive); in assay [3], 1.88 (inactive); in [4] it was 3.8 (inactive); in assay [6] it was -0.794 (inactive).
Turning to `C=CCC(OC(C)=O)[C@@H]1[C@@H](N(Cc2ccc(-c3cccc(C(F)(F)F)c3)o2)C(=O)Cc2ccc(OC)cc2)c2cc(OCCCO)ccc2N1C(=O)c1ccc(-c2ccccc2)cc1` (stereo not given in full), the composite z-score is 0.62 in [1]; 0.442 in assay [5]; -0.0436 in assay [7]; -0.478 in assay [8]; -0.449 in assay [9]; -0.146 in assay [10]. Besides, the z-score in assay [2] is 0.282 (inactive); in assay [3], 0.297 (inactive); in [4] it was 0.322 (inactive); in assay [6] it was -0.936 (inactive).
With `COCCOC(=O)N1C(=O)[C@@]2(c3cc(C#CC4=CCCCC4)ccc31)[C@H](c1ccccc1OCCO)N1[C@H](c3ccccc3)[C@H](c3ccccc3)OC(=O)[C@H]1[C@@H]2C(=O)NC[C@H](O)c1ccccc1`, the composite z-score in assay [1] was 1.54; in [5], 2.54; in assay [7] it was -0.0671; in [8] it was 1.45; in [9], 1.07; in assay [10], -0.0476. Also, the z-score in assay [2] is 1.01 (inactive); in [3], 0.785 (inactive); in assay [4], 3.28 (inactive); in assay [6], -0.314 (inactive).
Turning to `CCCC=C(CCC)[C@@H](NP(=O)(c1ccccc1)c1ccccc1)c1ccc(-c2ccccc2)cc1`, the composite z-score in assay [1] is 1.54; in [5], 3.11; in assay [7], 0.123; in assay [8], 0.649; in [9] it was 1.12; in assay [10] it was 0.0825. Further, the z-score is 1.09 (inactive) in [2], 2.34 (inactive) in assay [3], 1.84 (inactive) in [4] and -0.932 (inactive) in assay [6].
On to `C=C(COC)/C(=C/C[C@H](OC(=O)c1ccncc1)c1ccc(CO)o1)c1cnc2ccccc2c1`, for which the composite z-score in assay [1] was 1.54; in assay [5], 1.34; in assay [7], -0.114; in assay [8], 0.84; in [9] it was 1.09; in assay [10], -0.0805. The z-score in assay [2] is 0.685 (inactive); in assay [3] it was -0.694 (inactive); in assay [4], 0.662 (inactive); in [6], -0.148 (inactive).
As for `COc1ccc(C#Cc2ccc3c(c2)[C@]2(C(=O)N3)[C@H](c3ccc(OCCO)cc3)N3[C@H](c4ccccc4)[C@H](c4ccccc4)OC(=O)[C@H]3[C@@H]2C(=O)NC[C@H](O)c2ccccc2)cc1`, the composite z-score in assay [1] was 1.57; in assay [5], 3.08; in assay [7], -0.0977; in assay [8], 0.447; in assay [9], 1.08; in assay [10] it was -0.0152. Besides, the z-score in [2] was 4.38 (inactive); in assay [3], 2.39 (inactive); in assay [4] it was 4.82 (inactive); in [6] it was 1.16 (inactive).
Consider `COc1cc(NN2C(C(O)c3ccc(N(C)C)cc3)C=CC3C(=O)N(c4ccccc4)C(=O)C32)cc(OC)c1OC` (stereo not given), for which the composite z-score in assay [1] was 0.824; in assay [5] it was 1.4; in assay [7] it was 0.473; in [8], -0.308; in assay [9], 0.544; in assay [10], 0.0955. Also, the z-score in assay [2] was 0.146 (inactive); in assay [3], -0.424 (inactive); in assay [4], -0.363 (inactive); in assay [6] it was -1.58 (inactive).
Take `CC(CO)N1C(=O)[C@]2(C)C3C(=O)OCCC/C=C\[C@H]3OC23C=CCN(c2ccc(Cl)cc2)C(=O)[C@@H]13` (stereo not given in full): the composite z-score is -1.06 in assay [1]; -1.08 in assay [5]; -0.152 in assay [7]; -0.554 in [8]; -0.162 in assay [9]; -0.165 in assay [10]. The z-score in [2] was 0.0276 (inactive); in assay [3], -0.358 (inactive); in [4] it was -0.14 (inactive); in assay [6] it was 0.525 (inactive).
`O=C1OCCC/C=C\[C@H]2OC34C=CCN(c5ccc6ccccc6c5)C(=O)[C@H]3N(CCO)C(=O)[C@@H]4C12` (stereo not given in full): the composite z-score is -0.352 in [1]; 0.25 in [5]; -0.14 in assay [7]; -1.79 in assay [8]; -0.858 in [9]; -0.335 in [10]. The z-score was 0.0709 (inactive) in assay [2], -0.224 (inactive) in [3], 0.341 (inactive) in assay [4] and 0.491 (inactive) in assay [6].
Consider `CC1CC/C=C\[C@H]2OC34C=CCN(C(C)(C)C)C(=O)[C@H]3N(CCCCCO)C(=O)[C@@H]4C2C(=O)O1` (stereo not given in full), for which the composite z-score was -0.187 in assay [1]; -0.0626 in [5]; -0.261 in assay [7]; -0.673 in assay [8]; -0.284 in assay [9]; -0.262 in [10]. Also, the z-score in assay [2] is -0.0244 (inactive); in assay [3], 0.531 (inactive); in [4], -0.615 (inactive); in assay [6] it was -0.129 (inactive).
